# High-throughput results as filed in PubChem BioAssay.
# NR3A LBD binder – NR3A (human) ligand-binding domain modulation. actives 2.5% (n = 340,000). NR3A LBD differential scanning fluorimetry, Tm shift; 0% = protein alone, 100% = glycine-bound protein. Tm shift relative to glycine control, % at 25 µM;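 active = melting temperature shift of at least 10% of the positive control shift, at one fixed dose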
# NTR1 agonist – agonists of human neurotensin receptor NTR1 | P30989 | NTR1-U2OS beta-arrestin-GFP spot imaging, agonist mode | activation, % at 20 µM | actives 0.17% (n = 330,000);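 active = activation at or above 40% of the spot to cytoplasm intensity ratio, with at least 20 cells analyzed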;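 also: 0% = DMSO without peptide and 100% = 100 nM NTR1 peptide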
# Target sequence (P30989 whole entry, looked up): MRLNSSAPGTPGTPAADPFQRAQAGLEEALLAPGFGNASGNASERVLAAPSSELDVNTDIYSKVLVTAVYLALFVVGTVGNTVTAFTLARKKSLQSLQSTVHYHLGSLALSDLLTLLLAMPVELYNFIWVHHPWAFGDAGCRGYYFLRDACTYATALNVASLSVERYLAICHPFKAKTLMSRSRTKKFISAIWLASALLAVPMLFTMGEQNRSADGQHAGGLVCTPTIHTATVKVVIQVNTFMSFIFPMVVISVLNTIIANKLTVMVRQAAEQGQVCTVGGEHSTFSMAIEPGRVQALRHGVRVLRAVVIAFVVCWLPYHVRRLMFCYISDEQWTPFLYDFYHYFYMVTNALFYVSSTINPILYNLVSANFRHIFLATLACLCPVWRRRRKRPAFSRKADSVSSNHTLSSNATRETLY
# SUMO Mot1 rescue – blocks SUMOylation pathway, rescuing yeast Mot1-301 growth; S. cerevisiae Mot1-301 growth rescue, ATP luminescence, 38.5C; percent above DMSO median, 100 means doubled; growth rescue, % at 18.8 µM; actives 1% (n = 320,000);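 active = every valid replicate shows activation above 250% relative to neutral control wells; inactive = the rest, any valid replicate at or below 250%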;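 also: OY570 slx delta 5 strain wells were the positive control but not used for scaling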
# Cardio protect – myocardial damage modulation in H9c2 cells | H9c2 cardiomyocytes, H2O2 injury protection, ATPLite, 2 h | protection from H2O2 cell death, % at 20 µM | actives 0.63% (n = 360,000) | AID 588492;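 active = compounds giving at least 50% protection of heart cells from peroxide-induced death in the single-dose screen, raw or plate-pattern-corrected value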;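 also: 0% = DMSO wells with peroxide and 100% = DMSO wells without peroxide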
# AHR act – activators of human aryl hydrocarbon receptor; AHR-responsive luciferase reporter cells, luminescence; activation, % at 5 µM; actives 2.5% (n = 320,000); AID 2796; P35869; in the data active = activation above about 47%;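 also: 0% = vehicle wells and 100% = reference agonist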
# AI-2 QS mod – Vibrio harveyi AI-2 quorum sensing modulation. actives 0.4% (n = 300,000). Vibrio harveyi JMH597 AI-2 luminescence/OD600 ratio, 9 h; stronger effect = lower value; strain lacks LuxN and CqsS sensors; 0 = neutral-control median. activity change, % at 7.5 µM. AID 2094; in the data active = activity change below about -75%, passing the limit was not always enough;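 also: luminescence divided by OD600 gain over 9 h not by final OD600 alone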
# Starred values were filed as active, the others as inactive; ? = inconclusive; . = no result shown; + = active, no number. This is a sample that favours compounds with a hit; in the whole collection about 6.2% have one here.
SMILES,NR3A LBD binder,NTR1 agonist,SUMO Mot1 rescue,Cardio protect,AHR act,AI-2 QS mod
CC(=O)c1c(N2CCN(C)CC2)nc(=S)n(Cc2ccccc2)c1C,10*,1,-5,4,1,24
O=c1c2ccccc2ncn1Cc1ccc(Cl)c(Cl)c1,4,-1,-30,7,2,14
COc1ccccc1/C=N/Nc1cc(C)nc(N2CCOCC2)n1,0,3,121,-3,51*,-1
C[C@@]12C(=O)Nc3cc(F)ccc3C(=O)N1[C@H]1c3cc(Br)ccc3OC[C@@H]1[C@@H]2c1ccccc1,-3,-2,302,-3,3,.
Cc1ccc(C(=O)NCCc2nnc3c(C(F)(F)F)cc(Cl)cn23)o1,0,-1,20,5,0,33
O=C(CNc1cccc2ccccc12)N/N=C/c1ccc([N+](=O)[O-])o1,-8,3,-5,-1,65*,?
COc1ccc(/C=N/Nc2nc(-c3cccnc3)nc3ccccc23)c(OC)c1,5,10,325,43,51*,3
COc1ccc(-c2csc(NC(=S)NC(=O)c3ccco3)n2)cc1Br,-3,4,60,6,-1,18
COc1ccc(C(O)c2ncc(-c3ccc4ccccc4c3)[nH]2)cc1 (centres undefined),.,.,.,-5,.,.
N#Cc1ccc(OCC(=O)NCC(c2cccs2)N2CCOCC2)cc1 (centres undefined),-19,0,0,-1,8,13
O=C(NCc1nc2ccccc2[nH]1)c1ccc(Cl)c(S(=O)(=O)N2CCCC2)c1,0,0,-3,4,2,10
S=C(NCCSCc1c(Cl)cccc1Cl)Nc1ccccc1,10,8,120,-19,-3,20
Cc1ccccc1OCC(=O)OCC(=O)NC12CC3CC(CC(C3)C1)C2,.,.,.,-2,.,.
COc1ccc(/C=N\Nc2ccccc2[N+](=O)[O-])c(C(=O)O)c1OC,0,0,974*,-1,5,-1
CNC(=O)/C(C#N)=C/c1c(N(Cc2ccccc2)Cc2ccccc2)nc2ccccn2c1=O,-2,10,2,56*,-2,32
O=C(Nc1ccccc1)N1CC=C(c2ccc(F)cc2)CC1,21*,0,29,-4,-12,21
CC(=O)N1CCn2c3ccc(C)cc3c3cccc1c32,3,-1,8,-2,71*,20
C[n+]1c(-c2ccccc2)cc2c(=Cc3ccccc3)c3ccccc3n21,-6,.,.,-15,.,.
C[C@H]1[C@H](c2ccccc2)C[C@@H](C(=O)O)C1(C)C,3,4,-6,4,-3,22
Cc1cccn2c(=O)c(C=O)c(N3CCN(c4ccc(F)cc4)CC3)nc12,0,5,1,4,64*,18
COc1cc(C(=O)NCCOc2ccc(Cl)cc2)ccc1OCc1c(C)noc1C,2,4,.,-4,-1,.
O=S(=O)(c1ccccc1)N(c1ccccc1)S(=O)(=O)c1ccccc1,11*,.,.,0,.,.
COc1cc(OC)cc(-c2sc3ccc(OC)cc3c2C#CC(C)(C)O)c1,-6,8,-9,3,15,.
Cc1cccc(/C(N)=N/OC(=O)c2ccc(Cl)cc2Cl)c1,-16,1,-11,-24,42,27
Cc1cccc(C)c1OCc1cc(C(=O)N2CCN3CCCC3C2)no1 (centres undefined),13*,0,-1,3,.,13
SMILES,NR3A LBD binder,NTR1 agonist,SUMO Mot1 rescue,Cardio protect,AHR act,AI-2 QS mod
Cc1nc(NCCc2ccccc2)c2oc3ccccc3c2n1,-1,8,-13,-14,64*,12
CCCCCCn1cnc2c(c1=O)c1nc3ccccc3nc1n2/N=C/c1ccco1,0,.,.,55*,.,5
CCOc1ccc(C(=O)Nc2ccc3[nH]ncc3c2)cc1,7,0,319,-14,47,29
Cc1ccccc1SCC(=O)OCC(=O)N(C)c1c(N)n(Cc2ccccc2)c(=O)[nH]c1=O,-1,0,-4,-1,-1,38
Cc1ccc(C)c(N2CCN(S(=O)(=O)c3ccc4c(c3)NC(=O)CC(=O)N4)CC2)c1,0,8,11,-14,0,30
Cc1cc(C)cc(NC(=S)NC(=O)C2CC2)c1,2,2,-4,-6,58*,-12
COc1cc(OC)nc(Oc2cccc(Cl)c2C)n1,1,-1,-5,-4,-2,20
S=C(Nc1ccccc1)Nc1ccc2cn[nH]c2c1,9,0,-14,-13,6,9
